Screening data deposited in PubChem BioAssay by National Center for Advancing Translational Sciences (NCATS).
YjeE inh: inhibitors of E. coli YjeE (TsaE); Potency, µM; AID 605; purified YjeE enzyme, qHTS inhibition assay; 71,000 tested, 0.05% active
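Fluorescence polarization of a BODIPY Texas Red–ADP probe (2 uM) bound to purified YjeE (10 uM) was read after 15 min room-temperature incubation with compounds. Loss of polarization marks inhibitors; ADP serves as titrated control.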
BRCT PPI green: blocks human BRCA1 BRCT binding to phosphopeptide, green readout; P38398; BRCA1 BRCT-phosphopeptide binding, green fluorescence polarization; Potency, µM (highest dose often 76.9 µM), without a hit: at the highest dose activity change, negative = inhibition, usual class: inhibitors; 75,000 tested, 0.05% active;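 note: potency is the fitted concentration of half-maximal effect; plate controls were peptide without protein for full effect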
Target sequence (P38398 whole entry, looked up): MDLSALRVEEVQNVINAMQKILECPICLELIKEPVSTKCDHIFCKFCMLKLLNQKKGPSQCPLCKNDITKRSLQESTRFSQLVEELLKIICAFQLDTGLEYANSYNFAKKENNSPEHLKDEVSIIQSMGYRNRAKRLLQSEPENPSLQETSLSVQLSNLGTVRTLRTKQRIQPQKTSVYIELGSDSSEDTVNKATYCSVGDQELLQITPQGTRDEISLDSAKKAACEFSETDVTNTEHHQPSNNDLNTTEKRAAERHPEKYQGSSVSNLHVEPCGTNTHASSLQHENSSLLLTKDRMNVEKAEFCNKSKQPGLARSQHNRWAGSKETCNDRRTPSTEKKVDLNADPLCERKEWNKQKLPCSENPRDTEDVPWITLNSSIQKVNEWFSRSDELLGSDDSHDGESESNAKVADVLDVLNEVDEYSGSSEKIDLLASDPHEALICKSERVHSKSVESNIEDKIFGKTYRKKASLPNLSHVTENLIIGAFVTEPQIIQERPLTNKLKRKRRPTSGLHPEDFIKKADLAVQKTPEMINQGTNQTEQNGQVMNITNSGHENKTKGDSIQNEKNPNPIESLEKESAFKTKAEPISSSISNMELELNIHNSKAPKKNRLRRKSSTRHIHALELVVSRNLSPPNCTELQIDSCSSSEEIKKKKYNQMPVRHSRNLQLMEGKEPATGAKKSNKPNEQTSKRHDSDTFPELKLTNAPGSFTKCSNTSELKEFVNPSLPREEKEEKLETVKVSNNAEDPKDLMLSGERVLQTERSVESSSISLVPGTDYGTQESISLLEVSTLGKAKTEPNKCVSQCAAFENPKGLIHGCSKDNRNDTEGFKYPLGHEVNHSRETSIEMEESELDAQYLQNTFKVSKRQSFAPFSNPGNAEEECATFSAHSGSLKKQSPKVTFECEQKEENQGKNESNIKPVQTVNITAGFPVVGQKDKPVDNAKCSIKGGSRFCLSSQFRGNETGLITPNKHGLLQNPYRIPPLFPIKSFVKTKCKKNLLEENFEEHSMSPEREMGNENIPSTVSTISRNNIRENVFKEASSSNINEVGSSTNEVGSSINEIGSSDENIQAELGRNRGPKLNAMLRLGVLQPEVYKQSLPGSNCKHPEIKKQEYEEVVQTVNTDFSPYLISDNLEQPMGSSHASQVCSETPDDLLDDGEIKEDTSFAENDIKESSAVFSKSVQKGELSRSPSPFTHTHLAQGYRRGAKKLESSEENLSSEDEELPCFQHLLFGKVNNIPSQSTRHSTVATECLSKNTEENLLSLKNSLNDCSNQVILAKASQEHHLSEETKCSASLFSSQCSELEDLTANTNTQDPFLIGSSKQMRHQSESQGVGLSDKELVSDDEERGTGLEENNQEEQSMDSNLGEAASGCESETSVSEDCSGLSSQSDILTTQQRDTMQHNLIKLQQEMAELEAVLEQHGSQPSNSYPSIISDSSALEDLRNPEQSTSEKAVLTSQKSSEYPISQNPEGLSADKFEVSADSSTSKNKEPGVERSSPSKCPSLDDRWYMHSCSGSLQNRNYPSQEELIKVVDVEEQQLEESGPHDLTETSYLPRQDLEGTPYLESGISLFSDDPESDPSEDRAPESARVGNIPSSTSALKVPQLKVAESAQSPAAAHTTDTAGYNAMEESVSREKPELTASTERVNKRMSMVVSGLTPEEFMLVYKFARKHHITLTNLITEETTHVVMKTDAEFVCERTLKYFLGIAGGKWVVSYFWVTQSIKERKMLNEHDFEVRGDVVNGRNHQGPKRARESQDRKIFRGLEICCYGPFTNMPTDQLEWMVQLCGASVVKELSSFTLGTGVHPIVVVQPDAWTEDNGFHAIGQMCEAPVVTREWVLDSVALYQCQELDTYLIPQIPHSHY
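Compounds were incubated for 12 min at room temperature with a complex of 100 nM fluorescein-tagged pBACH1 decapeptide and 250 nM His-tagged BRCT protein. Buffer was phosphate pH 7.3 with EDTA, DTT and Tween 20. Disruption of binding lowers the polarization signal.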
BRCT PPI red: disrupts BRCA1 BRCT binding to phosphoprotein, red fluorophore readout | P38398 | BRCT-phosphopeptide binding, red fluorescence polarization | Potency, µM (series often up to 76.9 µM), for the others: top-dose activity change, negative = inhibition, hits mostly inhibitors | 75,000 tested, 0.03% active; note: % is set by controls: 0 for no effect and ±100 for the full control effect
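Rhodamine-labelled pBACH1 10-mer (100 nM) bound to BRCT domain (100 nM) at pH 7.3; compounds incubated 12 min room temperature, polarization read. Free peptide defines full inhibition; unlabelled decapeptide titrated as control.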
DNA Pol III inh: inhibitors of bacterial DNA polymerase III holoenzyme; reconstituted DNA polymerase III holoenzyme replication, biochemical; Potency, µM (doses to about 57.1 µM), inactives show top-dose activity change, negative = inhibition; 71,000 tested, 0.25% active; note: potency is the fitted concentration of half-maximal effect; % is set by controls: 0 for no effect and ±100 for the full control effect
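Reconstituted *E. coli* holoenzyme (0.35 nM Pol III, 1 nM beta, 154 nM SSB, 2 nM primase) was preincubated with compound for 15 min at RT. Synthesis on 1.4 nM ssM13Gori ran 35 min, then was stopped with PicoGreen/EDTA and read as dsDNA fluorescence.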
USP2a inh: blocks human ubiquitin-specific protease USP2a; O75604; USP2a enzymatic assay, qHTS inhibition; Potency, µM (titrated, usually from 38.3 µM), for the others: at the top dose activity change, negative = inhibition, hits mostly inhibitors; 60,000 tested, 0.1% active; AID 927; note: potency is the fitted concentration of half-maximal effect; nearly all actives have a fitted effect of over 60% in size
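USP2 core (20 nM final) was preincubated with compound for 30 min at RT in 20 mM Tris-HCl pH 8.0, 2 mM CaCl2, 2 mM beta-mercaptoethanol; Ub-PLA2 (20 nM) plus NBD C6-HPC (20 uM) then added, fluorescence read after 2.5 h.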
ERK AVP inh: inhibitors of vasopressin-stimulated ERK signaling pathway; HEK293-V1b, vasopressin-stimulated pERK AlphaScreen; Potency, µM (highest dose often 57.5 µM), without a hit: at the highest dose activity, negative = inhibition, most hits filed as inhibitors; 72,000 tested, 0.99% active; note: potency is the fitted concentration of half-maximal effect; % is set by controls: 0 for no effect and ±100 for the full control effect; nearly all actives have a fitted effect of over 55% in size
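HEK293 cells stably expressing V1b receptor, preincubated 30 min at 37 °C with compound, then stimulated 5 min with 25 nM vasopressin. Phospho-ERK by AlphaScreen SureFire after 5 h RT; normalized to DMSO and vasopressin; AC50 by Hill fit.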
Numbers without * were called inactive; i = inactive; ? = inconclusive; . = not tested or not shown; [ ] = dose if it differs, or a comment. Hits are enriched below; roughly 1.3% of the tested compounds scored in any of these assays. Calls come from the whole dose curve; as a rule, active = well fitted curve in the direction sought with a large enough effect; inconclusive = small, poorly fitted or top-dose-only effect, or another doubt; inactive = no such curve, though single readings can be large; an effect the other way counts as inactive or inconclusive.

SMILES | YjeE inh | BRCT PPI green | BRCT PPI red | DNA Pol III inh | USP2a inh | ERK AVP inh
N#Cc1cccc(-c2nccc(NCc3cccnc3)n2)c1 | i | 3% | -1% | -14% | -29% | 16µM*
CN(C)c1ccc2nc3ccc(=[N+](C)C)cc-3sc2c1 | i | -1% | 1% | 32µM* | . | 128%
COc1ccccc1N1CCN(Cc2ccco2)CC1 | i | -1% | 1% | 2% | -5% | -15%
CCN(CC)CCNC(=O)c1ccc(Cc2nc3ccccc3[nH]2)cc1 | . | -2% | 0% | . | . | .
OC[C@@H]1O[C@@H](n2cnc3c(Nc4ccccc4)ncnc32)[C@@H](O)[C@H]1O | i | -2% | 2% | -2% | 2% | ?
COc1ccc2oc(-c3ccc(O)cc3)cc(=O)c2c1 | i | 6% | -1% | -8% | . | 40µM*
Cc1ccc2c(c1)c1c3n2CCN[C@H]3CCC1 | i | -3% | -2% | -3% | 6%[17.1 µM] | ?
CC(C)(C)c1ccccc1NC(=O)c1cccnc1 | i | -2% | 1% | 32µM* | 0% | -16%
c1cncc(Nc2nc(-c3ccncc3)cs2)c1 | i | -2% | -1% | -8% | -2% | 20µM*
O=C(Nc1ccc(Cc2ccncc2)cc1)c1ccc(S(=O)(=O)N2CCOCC2)cc1 | i | 0% | 1% | -8% | 29% | 18%
CCC(Cl)CC(Cl)C(Cl)C(Cl)C(Cl)C(C)Cl (centres undefined) | i | 1% | 0% | -6% | . | 64%
CC(C)N(CCNC(=O)c1ccc(Cc2nc3ccccc3[nH]2)cc1)C(C)C | . | -2% | -2% | . | . | .
Cc1cc(C)c2[nH]c(=O)c(CN(CC3CCCO3)S(=O)(=O)c3ccc4c(c3)OCCO4)cc2c1 (centres undefined) | i | -1% | -3% | 5% | 19% | ?
COc1cccc2c1C(=O)c1c(O)c3c(c(O)c1C2=O)C[C@@](O)(C(C)=O)C[C@@H]3O[C@H]1C[C@H](N)[C@H](O)[C@H](C)O1 | i | 9% | 16µM* | 0.16µM* | . | ?
CN(C)S(=O)(=O)N1CCN(CC(O)COc2ccc(C(=O)c3ccccc3)cc2)CC1 (centres undefined) | i | 1% | -3% | -2% | 30% | 32µM*
COC(=O)[C@@H]1C[C@H]1[C@@H](N)c1ccccc1 | i | -1% | -2% | -9% | . | ?
CCCCCCCCCCCCCCCCCC(=O)NC[C@@H](COP(=O)([O-])OCC[N+](C)(C)C)OCC | i | 2% | -2% | 31% | 26% | 31%
O=S1(=O)C=C(Sc2nc3ccccc3s2)c2ccccc21 | i | -1% | -2% | -6% | 33% | 13µM*
Brc1ccc(-c2nn3c(-c4ccco4)nnc3s2)o1 | i | -11% | -11% | 25µM* | 3% | -22%
COc1ccc(CCn2c(C)cc(C(=O)CSc3nnc(N)s3)c2C)cc1 | i | -2% | 0% | -6% | 31% | 20µM*
Cc1ccc2nc(-c3ccc(N)cc3)sc2c1S(=O)(=O)O | i | 14% | 0% | ? | . | 7%
CC(c1nnc(SCC(=O)c2c(N)n(C)c(=O)n(C)c2=O)n1-c1ccc(Cl)cc1)N(C)C (centres undefined) | i | -1% | -1% | -2% | 0% | 40µM*
Oc1[nH]c2ccccc2c1C=Nc1ccc2c(c1)OCCO2 | i | -4% | -2% | -1% | 3% | 20µM*
COc1ccc(-c2nc(C#N)c(NCCc3ccccc3)o2)cc1OC | i | -2% | -2% | -3% | 8% | 16µM*
Cn1c(CCCOc2ccc(Cl)cc2Cl)nnc1SCC(=O)Nc1nccs1 | i | -2% | 0% | -1% | 29% | 32µM*
SMILES | YjeE inh | BRCT PPI green | BRCT PPI red | DNA Pol III inh | USP2a inh | ERK AVP inh
CCOc1ccc2nc(NCCNC(=O)CC)c(C#N)cc2c1 | i | -1% | -2% | -1% | -4% | -3%
CCOC(=O)c1ccc(Nc2cc(C)nc(-c3ccccc3O)n2)cc1 | . | -2% | -2% | . | . | .
COCc1cc(C)nc(N2CCOCC2)c1C#N | i | -6% | 1% | 3% | . | -3%
Cc1ccc(Cl)cc1N1CCN(C(=O)c2cn(C)c(=O)c3c2c2ccccc2n3C)CC1 | i | -1% | 0% | -2% | 29% | -4%
NCCNC(=S)S | i | 1%[15.4 µM] | 0%[15.4 µM] | -3%[11.4 µM] | . | -17%[11.5 µM]
Cc1cc(C)n(-c2nc(Nc3ccccc3)nc(-n3nc(C)cc3C)n2)n1 | i | -1% | 1% | -12% | 13µM* | 2%
C=CCNc1nc(NC(C)(C)CO)nc(OCC)n1 | i | -2% | 1% | -1% | 5% | -18%
O=C(Nc1ccc(N2CCN(C(=O)c3ccccc3)CC2)cc1)c1cc2ccccc2o1 | i | -2% | -2% | -12% | 35% | 1µM*
O=C(NCCN1CCCC1)c1ccc(Cc2nc3ccccc3[nH]2)cc1 | . | -2% | 0% | . | . | .
Cc1cccc(N2CCN(C(=O)c3cn(C)c(=O)c4c3c3ccccc3n4C)CC2)c1C | i | -1% | 1% | 6% | 23% | 20µM*
COC(=O)CSc1nc(N2CCOCC2)c2c(c1C#N)CC(C)(C)N(C)C2 | i | -7% | -2% | 3% | -7% | ?
O=C(c1ccc(CSCc2ccccc2F)o1)N1CCN(c2ccc(N3CCOCC3)nn2)CC1 | i | -1% | -1% | 1% | . | 25µM*
FC(F)C(F)(F)C(F)(F)C(F)(F)c1cc(-c2ccccc2)n[nH]1 | i | -10% | -4% | -7% | ? | 2.5µM*
CCOc1ccc2nc(NC(=O)Nc3cccs3)sc2c1 | i | -1% | 0% | -6% | . | 32µM*
c1ccc2c(c1)CCN(c1nc3cc4c(cc3s1)OCO4)C2 | i | -5% | -3% | 3% | 19% | -8%
C[C@@]12CC[C@@H]3[C@H](CCC4=CC(=O)CC[C@]43C)[C@@H]1CC[C@@H]2C(=O)COS(=O)(=O)c1ccc(Br)cc1 | i | -2%[15.4 µM] | -5%[15.4 µM] | -7%[11.4 µM] | . | -20%[11.5 µM]
CN(C)Cc1ccccc1-c1nc(NC2CCNCC2)c2ccccc2n1 | i | 0% | -1% | 25µM* | -4% | 0%
COc1ccc(-c2cc(=O)c3cc(OC)ccc3o2)cc1 | . | -5% | 1% | . | 0% | 7%
CCOc1ccc2[nH]c(C)cc(=O)c2c1 | i | -1% | 2% | 1% | . | -6%
COC(=O)CSc1nc(N2CCCCC2)c2c(c1C#N)CCCC2 | i | 2% | 0% | -4% | 13µM* | 17%
